This note sets out measurements from PubChem BioAssay (NCATS).

Structures are written as SMILES. Records with an inconclusive call do not appear. Calls of active or inactive are those of the source. Calls come from the whole dose curve; as a rule, active = well fitted curve in the direction sought with a large enough effect; inconclusive = small, poorly fitted or top-dose-only effect, or another doubt; inactive = no such curve, though single readings can be large; an effect the other way counts as inactive or inconclusive.

Assay [1] can be described thus: SW1088 Cancer Cell Toxicity qHTS against the NCATS CANVASS Library (AID 1347350). Note: nearly all actives have a fitted effect of over 75% in size. Note: potency is the fitted concentration of half-maximal effect. In a few lines: (§1)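 1000 cells/well seeded and rested 4 h at 37 °C before pin transfer of compounds in an 11-pnt series. Exposure 72 h at 37 °C/5% CO2; viability by CellTiter-Glo luminescence after 15 min at room temperature.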
Background: qHTS replaces the single test concentration by a dilution series.

Assay [2] can be described thus: A2780 Cisplatin Sensitive Ovarian Cancer Cell Toxicity qHTS against the NCATS CANVASS Library (AID 1347353). Note: nearly all actives have a fitted effect of over 60% in size. Note: potency is the fitted concentration of half-maximal effect. In a few lines:
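A2780 cisplatin-sensitive cells (750 per well) were seeded, left 4 h at 37 °C, then pin-dosed in an 11-point series. After 72 h at 37 °C/5% CO2, viability was measured as ATPLite luminescence.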

Assay [3] is described as follows: HEK293 24hr Apoptosis Induction qHTS against the NCATS CANVASS Library (AID 1347359). In a few lines:
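HEK293 cells, 500 per well, exposed to an 11-point compound series for 24 hours at 37 degrees C. Caspase 3/7 activity read by Caspase-Glo luminescence (DEVD substrate) after 15 min at room temperature.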

Assay [4] concerns the target Luciferin 4-monooxygenase (Photinus pyralis) (UniProt P08659). Kind of assay: Firefly luciferase counterscreen qHTS: Assay Interference Panel against the NCATS CANVASS Library (AID 1347363). Note: series mostly up to about 57 µM. In a few lines:
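Purified P. pyralis luciferase (0.04 ug/mL, 4x reagent) added to Tris-acetate buffer with 0.013 mM D-luciferin, 0.013 mM ATP and 13.3 mM Mg-acetate; compounds preincubated 15 min, then luminescence read after 5 min, RT.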
For orientation: A counterscreen serves to expose hits that act by an unwanted route or on another target.

Assay [5] is described as follows: KB-8-5-11 Cancer Cell Toxicity qHTS against the NCATS CANVASS Library (AID 1347364). Note: nearly all actives have a fitted effect of over 75% in size. Note: potency is the fitted concentration of half-maximal effect. In a few lines: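 KB-8-5-11 cells (500/well) in DMEM + 10% FBS were exposed to compounds in an 11-point qHTS series for 72 hr at 37C, 5% CO2. Viability was read by CellTiter-Glo luminescence.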
The nature of assay [6]: SDT Cancer Cell Toxicity qHTS against the NCATS CANVASS Library (AID 1347365). Note: nearly all actives have a fitted effect of over 60% in size. Note: potency is the fitted concentration of half-maximal effect. The gist of the method:
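SDT canine glioma cells (500 cells/well) were exposed to compounds in an 11-point series for 72 hr at 37C, 5% CO2; viability was read as ATP content by CellTiterGlo luminescence.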

A short description of assay [7]: G06 Cancer Cell Toxicity qHTS against the NCATS CANVASS Library (AID 1347368). Note: nearly all actives have a fitted effect of over 60% in size. Note: potency is the fitted concentration of half-maximal effect. In a few lines: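 G06 dog glioma cells seeded at 500 cells/well were exposed to compounds (11-point qHTS series) for 72 hr at 37C, 5% CO2; viability read as ATP content by CellTiterGlo luminescence.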
Assay [8] can be described thus: qHTS for Hypoxia signaling pathway (HIF-1) antagonists against the NCATS CANVASS Library (AID 1347374). Note: nearly all actives have a fitted effect of over 60% in size. Note: potency is the fitted concentration of half-maximal effect. In a few lines: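 HRE-bla ME-180 cells (2,000/well, 0.5% dialyzed FBS) were pre-incubated 5 h, then given an 11-point compound series plus CoCl2 (60 uM solution as added) for 17 h at 37C. CCF4 β-lactamase read (ex 405, em 460/530 nm) after 2 h at RT.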
Assay [9] can be described thus: Inflammasome Signaling qHTS Counterscreen: IL-1-beta AlphaLISA counterscreen against the NCATS CANVASS Library (AID 1347381).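 Note: cell-free check with purified IL-1β in medium and no THP-1 cells; series mostly up to about 57 µM.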 In a few lines: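 To flag interference with the AlphaLISA read-out, a known amount of purified IL-1-beta (4 pg) replaced cell supernatant. Detection used anti-IL-1-beta acceptor beads, biotinylated antibody and streptavidin donor beads at room temperature.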

Assay [10] is described as follows: qHTS for Activators of p53 Stress Response Pathway screened against the NCATS CANVASS Library (AID 1347388). Note: potency is the fitted concentration of half-maximal effect. In a few lines: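 p53RE-bla HCT-116 cells (4000/well) were pre-incubated for 5 h, then treated with compound (11 points) for 16 h at 37C. After 2 h with CCF4, the 460/530 nm ratio gave reporter activation; CellTiter-Glo measured viability.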
Assay [11] is described as follows: qHTS for activators of Nrf2/ARE signaling pathway screened against the NCATS CANVASS Library (AID 1347391). Note: nearly all actives have a fitted effect of over 60% in size. Note: potency is the fitted concentration of half-maximal effect. In a few lines:
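ARE-bla HepG2 beta-lactamase reporter cells, 2000 cells/well, were preincubated 5 h, then exposed to compounds (11-point series) for 16 h at 37C. CCF4 fluorescence (ex 405, em 460/530 nm) after 2 h at room temperature.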

Assay [12] is described as follows: qHTS for inhibitors of ER calcium dysfunction: SERCaMP assay screened against the NCATS CANVASS Library (AID 1347393). Note: nearly all actives have a fitted effect of over 40% in size. Note: potency is the fitted concentration of half-maximal effect. The gist of the method: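 SH-SY5Y GLuc-SERCaMP, 1000 cells/well, 4 h attach; cpd 16 h, 37C/5% CO2; thapsigargin (added as 6x 600 nM) 4 h; coelenterazine; luminescence. Reduced reporter release = ER Ca stabilization.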
A short description of assay [13]: HPAF-II 12hr Apoptosis Induction qHTS against the NCATS CANVASS Library (AID 1347358). The gist of the method: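 HPAF-II cells (500/well, DMEM + 10% FBS) were exposed to compounds for 12 hours at 37 degrees C. Caspase-3/7 activity was then read by Caspase-Glo 3/7 luminescence after 15 min at room temperature.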
A short description of assay [14]: qHTS for ATAD5 Agonist screened against the NCATS CANVASS Library (AID 1347367).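 Note: luciferase reporter driven by ATAD5 which rises upon DNA damage.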 In a few lines:
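HEK293T cells stably carrying an ATAD5-controlled luciferase reporter (2000 cells/well) attached for 5 hr, then received compounds in an 11-point series for 16hr at 37C. Luminescence was read after a 30 min room-temperature reagent step.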

A short description of assay [15]: DH5-alpha competent E. coli microbial cell viability qHTS against the NCATS CANVASS Library (AID 1347377). Conditions: outcome: dose series up to 46.1 µM unless noted. In a few lines:
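DH5-alpha E. coli suspension (0.9 OD culture diluted to 0.2 OD) exposed to compounds in an 11-point series, overnight at 37C, 5% CO2. Viability read as ATP by BacTiter-Glo luminescence after 20 min at room temperature.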

Assay [16] is described as follows: qHTS for activators of dead-cell proteases activity screened against the NCATS CANVASS Library (AID 1347392).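 Note: luminescence from protease leaking out of membrane-damaged cells cleaving impermeant substrate; rising signal means more cytotoxicity.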 In a few lines:
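HepG2 cells, 2000/well, attached 18 h at 37C, then exposed to compounds (11-point qHTS) for 5 h. Dead-cell protease release read as luminescence from cell-impermeant AAF-aminoluciferin substrate after 15 min at room temperature.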

Assay [17] can be described thus: HEK-293 Cancer Cell Toxicity qHTS against the NCATS CANVASS Library (AID 1347355). Note: nearly all actives have a fitted effect of over 65% in size. Note: potency is the fitted concentration of half-maximal effect. In a few lines:
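Cells were seeded at 1000 per well and allowed to settle 4 hours at 37 degrees C before pin transfer of compounds as an 11-point series. Viability was read by CellTiter-Glo luminescence after 72 hours' exposure.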

The nature of assay [18]: qHTS for inhibitors of Wild type Zika virus screened against the NCATS CANVASS Library (AID 1347396).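 Note: ATP luminescence of surviving cells so rescue from viral cell killing; series mostly up to about 46 µM.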 The gist of the method: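 Vero 766 (African green monkey) cells, 1000 per well, attached overnight, then compounds were added in an 11-point series before wild-type Zika virus infection. After 72 h at 37C, cell viability was read as CellTiter Glo luminescence.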
The nature of assay [19]: OV-SAHO Cancer Cell Toxicity qHTS against the NCATS CANVASS Library (AID 1347348). Note: nearly all actives have a fitted effect of over 55% in size. Note: potency is the fitted concentration of half-maximal effect. The gist of the method: as §1
Assay [20] can be described thus: OV-KATE Cancer Cell Toxicity qHTS against the NCATS CANVASS Library (AID 1347345). The gist of the method:
as §1

Chain of Luciferin 4-monooxygenase (Photinus pyralis) (P08659 whole entry, looked up): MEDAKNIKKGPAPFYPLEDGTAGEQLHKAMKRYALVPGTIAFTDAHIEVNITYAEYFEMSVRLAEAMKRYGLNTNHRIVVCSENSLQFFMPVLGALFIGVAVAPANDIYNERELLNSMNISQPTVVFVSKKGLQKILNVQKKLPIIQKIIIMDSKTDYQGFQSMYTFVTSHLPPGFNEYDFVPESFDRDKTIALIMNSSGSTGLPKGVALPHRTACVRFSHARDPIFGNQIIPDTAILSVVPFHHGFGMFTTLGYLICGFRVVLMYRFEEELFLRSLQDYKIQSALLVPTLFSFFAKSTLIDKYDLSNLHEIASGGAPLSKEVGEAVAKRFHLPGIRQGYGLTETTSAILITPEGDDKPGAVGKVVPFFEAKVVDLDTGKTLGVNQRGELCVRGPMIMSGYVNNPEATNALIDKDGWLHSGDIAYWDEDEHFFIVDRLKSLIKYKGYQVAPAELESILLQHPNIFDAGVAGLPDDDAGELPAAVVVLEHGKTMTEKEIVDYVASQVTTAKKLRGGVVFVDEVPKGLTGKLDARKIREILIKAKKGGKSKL

On to `C/C=C/C(=O)C1(O)CC2CC(C(=O)O)CC(C)C2C1C1=C2C(=O)NC(=O)C2=C(CCCCC)C(C)O1` (centres undefined), for which the Potency in assay [1] is 7.49 µM (active); in assay [2], 8.33 µM (active); in assay [6], 16.6 µM (active); in [7] it was 11.8 µM (active); in assay [8], 5.94 µM (active); in [10], 7.41 µM (active). Besides, the results for the Potency in assay [11] and in [12] were 1.17 µM (active) and 19.3 µM (active), respectively. Besides, the Potency result in assay [3], in assay [4] and in assay [5] was “inactive” in each case. Moreover, the call in assay [9] was inactive.

With `COC(=O)c1cc2cc3c(c(O)c2c(=O)o1)OC1(CC3)CC2=C(O1)C(=O)c1c(O)c(OC)cc(OC)c1C2=O` (centres undefined), the Potency in [1] was 13.3 µM (active); in assay [2], 20.9 µM (active); in [8], 14.9 µM (active); in assay [11], 10.5 µM (active). For the same compound, the Potency entry in [13], in [3], in assay [4], in [14], in [16] and in assay [12] was “inactive” each time. In assay [15], the compound was called inactive.

As for `CO[C@H]1/C=C/CCCCC(=O)O[C@@H](/C(C)=C/[C@H](C)C(=O)C[C@H](O)CC2CC(=O)NC(=O)C2)[C@@H](C)C1`, the Potency result in assay [1], in assay [13], in assay [5], in assay [14], in [10] and in [12] was “inactive” in each case. Besides, the Potency in assay [2] was 4.69 µM (active); in assay [17], 14.8 µM (active); in assay [6], 4.69 µM (active); in [7] it was 5.26 µM (active); in [8] it was 7.47 µM (active); in assay [11], 16.6 µM (active). Besides, the compound was classed as inactive in [15], in [9] and in [18].

In the case of `CC(C)=CC[C@H]1C[C@@]2(CC=C(C)C)C(=O)[C@](CC=C(C)C)(C(=O)C(C(=O)c3ccccc3)=C2O)C1(C)C`, the Potency was 14.9 µM (active) in assay [19]; 4.21 µM (active) in [1]; 14.8 µM (active) in [2]; 23.5 µM (active) in assay [17]; 20.9 µM (active) in assay [5]; 20.9 µM (active) in [7]. In addition, the Potency was 5.94 µM (active) in assay [8] and 30.5 µM (active) in assay [12]. Moreover, the Potency entry in [3], in assay [4], in assay [14], in assay [10], in [11] and in [16] was “inactive” in each case. The outcome in assay [15], in assay [9] and in [18] was inactive.

Turning to `CC(=O)N[C@H](C)c1nc(/C=C/C=C/C(=O)CC2CC(=O)CC[C@]2(C)O)cs1` (some centres undefined), the Potency entry in assay [20], in assay [19], in assay [1], in assay [17], in assay [13] and in [3] was “inactive” each time. For the same compound, the Potency entry in [4], in assay [5], in [6], in assay [7], in assay [8] and in assay [10] was “inactive” in each case. Further, the Potency entry in assay [11], in assay [16] and in assay [12] was “inactive” each time. For the same compound, the call in assay [15], in [9] and in assay [18] was inactive.

As to `CC(C)=CCC/C(C)=C/Cc1cc([C@@H]2CC(=O)c3c(cc(O)c(CC=C(C)C)c3O)O2)ccc1O`, the results for the Potency in [1], in [11] and in [12] were 14.9 µM (active), 20.9 µM (active) and 38.4 µM (active), respectively. In addition, the Potency result in assay [2], in assay [13], in [3], in assay [5], in [6] and in assay [14] was “inactive” in each case. The Potency entry in [7], in assay [10] and in assay [16] was “inactive” in each case. Besides, the outcome in assay [15] and in assay [18] was inactive.

Turning to `C[C@@]1(CCC(=O)Nc2c(O)ccc(C(=O)O)c2O)C(=O)C=C[C@]23C[C@H]4C[C@H](O[C@@]4(C)C2)C31` (some centres undefined), the Potency result in assay [20], in assay [19], in [1], in [2], in [17] and in [13] was “inactive” in each case. The Potency entry in [4], in assay [5], in [6], in assay [7], in assay [8] and in assay [10] was “inactive” throughout. Also, the Potency result in assay [11], in assay [16] and in [12] was “inactive” throughout. Moreover, the outcome in assay [15] and in [18] was inactive.
